Laboratory results as given in PubChem BioAssay (NCI).
About 83,000 compounds went through this panel and 20% of them were active in at least one assay; those are over-represented in the sample as a whole.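 The test compound was applied at a single concentration to cells in 96-well plates for 48 hours, and percent growth was recorded.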 A number with no mark means an inactive call. Active and inactive are the calls of the source. The calls were made as follows: active = growth percent below 10; inactive = the rest.

test system: HL-60(TB) leukemia; test: NCI-60 one-dose screen, 48 h (100 = growth as untreated, 0 = no growth, -100 = all killed); conditions: 10 µM unless noted

SMILES | growth
CC1(C)[C@H](O)CC[C@]2(C)[C@@H]1CC[C@@]13C[C@@H](CC[C@H]12)[C@@](O)(CO)C3 | 106%
COC(=O)C(OC(C)=O)C(OC(C)=O)c1ccc(OC)c(OC)c1 (stereo not given) | 81.3%
CC(C)NC(=O)OCc1c(COC(=O)NC(C)C)c(-c2ccc(Cl)c(Cl)c2)n2c1SCC2 | 7.43% (active)
COc1cc(CNCCCN2C(=O)c3ccc4c5c(ccc(c35)C2=O)C(=O)N(CCCNCc2cc(OC)c(OC)c(OC)c2)C4=O)cc(OC)c1OC | -35.8% (active)
Cc1ccc2[nH]c(=O)c3c(c2c1)OC(N)=C(C#N)C31C(=O)c2cccc3cccc1c23 (stereo not given) | 98.6%
CCOc1ccc(/C=N/NC(=O)c2cccc3ccccc23)cc1OCC | 100%
C=CC1=C(C(=O)O)N2C(=O)[C@@H](NC(=O)/C(=N\O)c3csc(N)n3)[C@H]2SC1 (stereo in doubt) | 118%
CC(C)(C)n1nc(C2CC2)c(Br)c1NC(=O)c1ccccc1F | 104%
CC(O)COc1ccc(-c2ccccc2)cc1 (stereo not given) | 102%
Cc1ccc(-c2csc(N(C(=O)N3CCN(c4cc5c(cc4F)c(=O)c(C(=O)O)cn5C4CC4)CC3)c3ccccc3)n2)cc1 | 1.91% (active)
COc1ccc(S(=O)(=O)NCCCNc2nccc(-c3c(-c4ccc(F)cc4)nc4sccn34)n2)cc1 | 70.4%
CN=C1C=C/C(=N/N=c2/ccn(O)cc2C)C=C1C | 75.6%
CC(=O)CC[C@H]1C(=O)N[C@@H](C(C)C)C(=O)N[C@@H](Cc2cc(O)cc(F)c2)C(=O)N2CCC[C@H](N2)C(=O)O[C@H](/C(C)=C/C=C/C(=O)OC(C)(C)C)C/C=C/C=C/[C@H](O)[C@H](C)[C@H]1O | 56%
COc1ccc2occ(C3=C(c4c[nH]c5ccccc45)C(=O)NC3=O)c2c1 | 20.8%
CCCCCC(=O)c1ccc(OCCCN2CCN(C(=O)OCC)CC2)cc1 | 72.4%
Cc1nc2sc(C(=O)Nc3cccc(Cl)c3)c(N)c2cc1C(O)c1ccccc1 (stereo not given) | -40.9% (active)
O=C(/C=C/C12c3ccccc3C(c3ccccc31)C1C(=O)N(c3ccccc3)C(=O)C12)c1ccc(Cl)cc1 (stereo not given) | 10.7%
CC(C)Nc1ccc(Nc2ccc(NC(C)C)cc2)cc1 | 22.1%
CC(=O)O.CC(=O)O.O.[Fe] | 114%
O=[N+]([O-])c1ccc(Cl)c(-c2cc(CCCCO)on2)c1 | 90.7%

SMILES | growth
Cc1cc(C)c(S(=O)(=O)N2CCN(c3cc4c(cc3F)c(=O)c(C(=O)O)cn4C3CC3)CC2)c(C)c1 | 8.72% (active)
COc1cccc2c1C(=O)c1c(O)c3c(c(O)c1C2=O)C[C@](O)(C(=O)CO)C[C@H]3O[C@@H]1C[C@@H](NC(=O)CCCN(C)C2(c3ccc(F)cc3)CC3CCC2C3)[C@H](O)[C@@H](C)O1 (stereo not given in full) | 76%
N#Cc1c(-c2ccc(Cl)cc2)nc(NN=Cc2ccc[nH]2)nc1N1CCOCC1 | 2.28% (active)
Clc1ccc2c(c1)nnn1c3ncccc3c(Br)c21 | 113%
CN(C)c1ccc(/C=C/c2sc3ccc4ccccc4c3[n+]2C)cc1 | -41.8% (active)
NC1CCC(Nc2nc(NCc3ccc(-c4ccco4)nc3)c3ncn(C4CCCC4)c3n2)CC1 (stereo not given) | -33.3% (active)
O=C1C2=C(Nc3cc(Cl)ccc3N2)OC1c1c[nH]c2ccc(COc3ccccc3)cc12 (stereo not given) | 81.6%
COc1ccc(-c2nc(N3CCN(C(=O)C4CCCCC4)CC3)c3c4c(sc3n2)CCCC4)cc1 | 39%
N#CC1=C(N)Oc2nc[nH]c(=O)c2C1c1cccs1 (stereo not given) | 98.8%
C=C1CC/C=C(\C)C(=O)C[C@@H]2[C@@H]1CC2(C)C | 105%
O=C1c2c(c3c4ccccc4[nH]c3c3ccc4ccccc4c23)C(=O)N1CCN1CCOCC1 | 53.6%
COc1cc2c(Nc3ccc(-c4ccc(N)cc4)cc3)ncnc2c(OC)c1OC | 11.7%
Brc1ccc(-c2csc(Nc3ccccn3)n2)cc1 | 79.2%
Cc1ccc2c(c1)C(C)Cc1c(N(C)C)ncnc1N2C (stereo not given) | -5.91% (active)
CCOC(=O)C(=Cc1ccc(-c2ccccc2)cc1)C(=O)OCC | -10.6% (active)
OCCN1CCOCC1 | 121%
N#CCNc1ccccc1N | 95.2%
C[C@]12O[C@H]1[C@H](O)c1c(cc(O)c3c1C(=O)c1cccc(O)c1-3)C2=O | 100%
COc1cc2nnc3c4cccnc4[nH]c3c2cc1OC | -54.3% (active)
CCCCCCCC1(C)NC(=O)NC1=O (stereo not given) | 100%
